Source: PubChem
Many of the other results were omitted from the sample, so hits are more common in it than they were.
NS1 inh = qHTS Assay for Inhibitors of Influenza NS1 Protein Function. 270,000 tested, 0.4% active. Potency, µM (top dose mostly 46.1 µM), inactives show top-dose activity, positive = more growth; calls by dose curve; note: actives are rising curves; nearly all actives have a fitted effect of over 50% in size
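Read-out: OD600 growth recovery of NS1-expressing budding yeast. Cells grown overnight at 30C in -URA glucose medium, washed, resuspended and diluted 1:100 in 2% galactose assay medium, pH 6.0. Same strain lacking NS1 served as positive control.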
Cruzain inh Det = qHTS Assay for Promiscuous and Specific Inhibitors of Cruzain (with detergent) | Cruzipain (Trypanosoma cruzi), P25779 | purified cruzain, Z-FR-AMC fluorescence, 0.01% Triton | Potency, µM, for the others: max response, negative = inhibition, most hits filed as inhibitors | 200,000 tested, 0.43% active | AID 1478, 2009;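 note: plate controls were neutral wells for no effect and buffer without enzyme for full effect; nearly all actives have a fitted effect of over 40% in size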
Target sequence (P25779 123-467 limits assumed): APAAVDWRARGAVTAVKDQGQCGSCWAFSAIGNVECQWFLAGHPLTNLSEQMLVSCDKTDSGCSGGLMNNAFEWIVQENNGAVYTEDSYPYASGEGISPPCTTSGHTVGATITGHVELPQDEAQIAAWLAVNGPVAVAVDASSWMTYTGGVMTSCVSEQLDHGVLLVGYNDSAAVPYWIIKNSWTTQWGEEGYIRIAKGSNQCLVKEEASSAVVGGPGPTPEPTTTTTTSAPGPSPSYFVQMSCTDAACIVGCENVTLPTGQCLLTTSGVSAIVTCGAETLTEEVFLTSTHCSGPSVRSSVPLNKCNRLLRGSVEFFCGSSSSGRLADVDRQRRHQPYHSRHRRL
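Detergent-containing run (0.01% Triton X-100) in acetate buffer pH 5.5 with 5 mM DTT: enzyme at 1.5 nM final, 15 min compound preincubation at room temperature, then 2 uM Z-FR-AMC substrate. Activity taken as 60 s fluorescence increase at 360/450 nm.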
Cruzain inh noDet = qHTS Assay for Promiscuous and Specific Inhibitors of Cruzain (without detergent). Cruzipain (Trypanosoma cruzi), P25779. purified cruzain, Z-FR-AMC fluorescence, no detergent. Potency, µM, without a hit: max response, negative = inhibition, most hits filed as inhibitors. 200,000 tested, 2.3% active;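 note: plate controls were enzyme without inhibitor for no effect and buffer without enzyme for full effect; nearly all actives have a fitted effect of over 40% in size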
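Detergent-free condition (0.00005% Triton X-100) in acetate buffer pH 5.5 with DTT. 1.5 nM enzyme and compound were pre-mixed 15 min, then 2 uM Z-FR-AMC substrate added; reaction progress from fluorescence change between first and third reads (60 s).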
Papain counter = qHTS Assay for Inhibitors of Papain: Counterscreen for Cruzain Assay; purified papain, Z-FR-AMC fluorescence cleavage; shares compounds with Cruzain inh Det; Potency, µM, for inactives: max response, negative = inhibition, usual class: inhibitors; 410 tested, 41% active;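 note: 0% = no-compound wells and -100% = no-enzyme wells; nearly all actives have a fitted effect of over 35% in size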
Target sequence (P00784 whole entry, looked up): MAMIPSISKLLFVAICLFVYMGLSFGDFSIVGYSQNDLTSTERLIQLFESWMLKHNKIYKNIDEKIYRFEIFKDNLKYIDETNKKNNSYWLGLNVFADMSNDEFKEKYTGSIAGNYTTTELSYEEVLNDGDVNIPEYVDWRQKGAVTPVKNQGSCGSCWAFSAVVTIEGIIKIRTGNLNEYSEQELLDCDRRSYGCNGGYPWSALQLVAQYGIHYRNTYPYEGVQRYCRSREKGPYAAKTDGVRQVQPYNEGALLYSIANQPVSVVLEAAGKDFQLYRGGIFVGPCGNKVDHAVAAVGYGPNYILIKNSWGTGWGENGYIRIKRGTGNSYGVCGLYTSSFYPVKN
* marks the source's active call; other numbers are inactive results; ? = inconclusive; . = no result given. Unless noted, calls come from the whole dose curve; as a rule, active = well fitted curve in the direction sought with a large enough effect; inconclusive = small, poorly fitted or top-dose-only effect, or another doubt; inactive = no such curve, though single readings can be large; an effect the other way counts as inactive or inconclusive. Potency is the fitted concentration of half-maximal effect.

SMILES | NS1 inh | Cruzain inh Det | Cruzain inh noDet | Papain counter
Cc1nn(-c2ccccc2)c(Cl)c1C1C(C#N)=C(N)Oc2c1c(C)nn2-c1ccccc1 (stereo not given) | 4% | -2% | 2% | .
Nc1ncnc2c1c(I)cn2C1OC(CO)C(O)C1O (stereo not given) | . | 1% | -1% | .
Cc1ccc(C(=O)CN2C(=O)c3ccccc3S2(=O)=O)cc1 | 2% | . | . | .
CCO[Si](CCCN)(OCC)OCC | . | 3% | -4% | .
COc1ccccc1N1CCN(S(=O)(=O)c2ccccc2F)CC1 | -34% | -5% | 0% | .
[O-]/C(=C(\C(=S)Nc1cccc2ccccc12)[n+]1ccccc1)c1cccs1 | 13% | . | . | .
Cc1ccc(CN(Cc2cc3cc(C)ccc3[nH]c2=O)Cc2nnnn2Cc2ccccc2)cc1 | . | . | . | -12%
COc1ccc(-c2nn3c(-c4cc(C)[nH]n4)nnc3s2)cc1 | . | . | . | 7%
CCC(C)NC(=O)c1ccc2nc(-c3cccs3)c(-c3cccs3)nc2c1 (stereo not given) | . | . | . | -3%
COc1ccc(Cl)cc1NC(=O)CSc1nnc(C)n2c1cc1occc12 | . | 1% | -4% | .
CCn1c2ccccc2c2cc(NC(=O)c3coc(=O)c(Br)c3)ccc21 | 4% | . | . | .
COc1ccc(NC(=O)c2ccc3nc(-c4ccccc4)c(-c4ccccc4)nc3c2)c(OC)c1 | -6% | 2% | -19% | .
N#CCCn1c(=O)c(-c2cccs2)nc2cnc(N3CCOCC3)nc21 | . | 0% | 5% | .
COC(=O)c1ccccc1NC(=O)NCc1ccc2c(c1)CCN2C(=O)c1ccccc1 | . | -4% | -9% | .
O=S1(=O)c2ccccc2N=NN1Cc1ccc(Cl)c(Cl)c1 | 18% | 22µM* | ? | -15%
CCOC(=O)c1c(NC(=O)c2cc(CC)on2)sc(C)c1C | . | -2% | -3% | .
CCC(c1nnnn1Cc1ccccc1)N(Cc1ccccc1)Cc1cc2cc(C)ccc2[nH]c1=O (stereo not given) | . | . | . | -6%
CCN(Cc1ccccc1)c1nc2c(S(=O)(=O)c3ccccc3)nnn2c2ccc(Cl)cc12 | . | -3% | ? | 32µM*
CCOc1cccc(-c2nn3c(-c4cc(C)[nH]n4)nnc3s2)c1 | -2% | 1% | -4% | 8%
CCOc1ccc2[nH]c(=O)c(CN(Cc3ccco3)C(CC)c3nnnn3Cc3ccccc3)cc2c1 (stereo not given) | -1% | -11% | 11% | .
Cc1ccc(C(=O)c2cn(Cc3ccccc3C)c3nc(C)ccc3c2=O)cc1 | . | -11% | -20% | .
CC(=O)N/N=C/c1cc([N+](=O)[O-])ccc1OCCOc1ccccc1 | 6% | 2% | 3% | .
COc1ccc(CCn2c(O)c(C=NCc3ccc4c(c3)OCO4)c(=O)[nH]c2=O)cc1OC | ? | -7% | ? | .
CCOC(=O)c1sc(N2N=C(C)C(N=Nc3cccc(C)c3)C2=O)nc1C (stereo not given) | 9% | . | . | .
O=C(CNC(=O)c1ccccc1)N=Nc1c(O)[nH]c2ccc(Br)cc12 | -10% | . | . | .
SMILES | NS1 inh | Cruzain inh Det | Cruzain inh noDet | Papain counter
Cc1ccc2[nH]c(=O)c(CN(Cc3cccs3)Cc3nnnn3Cc3ccco3)cc2c1 | . | . | . | -13%
CCc1ccc2[nH]c(=O)c(CN(Cc3cccs3)Cc3nnnn3Cc3ccccc3)cc2c1 | . | . | . | -16%
Cc1cccc(C(=O)NCc2nc3ccccc3n2Cc2ccccc2Cl)c1 | . | -15% | 16% | .
Cc1noc(C(=O)Nc2ccc3c(c2)OCO3)c1Cl | -2% | -6% | -3% | .
Cc1ccc(NC(=O)c2oc3ccccc3c2NC(=O)c2cc3ccccc3o2)cc1 | . | 0% | ? | .
COC(=O)NC(c1ccccc1)c1c[nH]c2ccccc12 (stereo not given) | . | 2% | -7% | .
Cc1ccc2[nH]c(=O)c(CN(CCO)Cc3nnnn3Cc3ccccc3)cc2c1 | . | . | . | 3%
CCOC(=O)[C@@H]1[C@@H]2c3ccccc3-c3ccccc3[C@H]2C[C@H]1O | -16% | 0% | -7% | .
Cc1ccc(-c2ccc(C(=O)Nc3ccccc3)o2)c2ccccc12 | -23% | -19% | ? | .
CC(=O)Nc1ccc(NC(=O)CSc2nnc(NC(=O)C3CC(=O)N(c4ccccc4)C3)s2)cc1 (stereo not given) | -4% | . | . | .
CCOC(=O)CSc1nc2ccccc2c(=O)n1CCc1ccc(OC)c(OC)c1 | . | 2% | 0% | .
Fc1ccc(N2CCN(c3ncnc4onc(-c5ccc(Cl)cc5)c34)CC2)cc1 | . | -8% | 4% | .
O=C(Nc1ccccc1Cl)[C@H](CSCc1ccccc1)N1Cc2ccccc2C1=O | . | -1% | -2% | .
CC1=CC2=NC(=O)/C(=C\c3cccn3CCOc3ccc(C)c(C)c3)C(=N)N2O1 | -7% | -6% | 2% | .
Cc1cccc(Cn2cc(/C=C(/C#N)C(=O)Nc3cccc(Cl)c3)c3ccccc32)c1 | . | -2% | 3.2µM* | 13%
NC(=O)CSc1nnc([C@@H](N)Cc2c[nH]c3ccccc23)o1 | 12% | 8.9µM* | 10µM* | 7%
CCc1ccc(NC(=O)Cn2c(=O)n(CCCC(=O)NCc3ccccc3Cl)c(=O)c3ccccc32)cc1 | . | 1% | -9% | .
O=C(CNC(=O)c1ccccc1)N[C@H](C(=O)Nc1cc(C(F)(F)F)ccc1Cl)c1ccccc1 | . | . | . | -4%
O=C(NCc1ccc(Cl)cc1)c1cc2c(s1)-c1ccccc1SC2 | . | -7% | -79% | .
CCOc1ccc(CC(=O)NCC(c2cccs2)S(=O)(=O)c2ccc(F)c(C)c2)cc1 (stereo not given) | . | -6% | 0% | .
CC(=O)Nc1ccc(C2CC(c3ccc(Cl)cc3)=NN2c2ccccc2)cc1 (stereo not given) | 1% | . | . | .
Cc1ccc2[nH]c(=O)c(CN(CCO)Cc3nnnn3Cc3ccco3)cc2c1 | . | . | . | 1%
Cc1ccc2[nH]c(=O)c(CN(CCCO)Cc3nnnn3Cc3ccccc3)cc2c1 | . | . | . | -5%
CC1(C)[C@@H]2CC[C@@](C)(C2)[C@H]1OC(=O)c1ccccc1C(=O)O | 0% | 2% | 8% | .
COc1cccc([C@@H]2Nc3ccc(C(=O)O)cc3[C@@H]3C=CC[C@@H]32)c1OC | . | -5% | -21% | .
SMILES | NS1 inh | Cruzain inh Det | Cruzain inh noDet | Papain counter
CC[C@@H]1C(c2cccc(Cl)c2)=NN(c2ccc(Br)cc2)[C@H]1C(=O)N1CCOC1=O | . | -3% | ? | .
CC(C)(C)OC(=O)N[C@@H](Cc1ccccc1)c1nnc(SCC(=O)O)o1 | 4% | 25µM* | -13% | -21%
COC(=O)[C@H]1O[C@@H](c2cc(OC)c(C)c(OC)c2OCc2ccccc2)[C@H](C)[C@@H]2O[C@]12C | . | -3% | 3% | .
O=C(NC(Nc1cc(C(F)(F)F)ccc1Cl)C(=O)c1ccccc1)c1ccccc1 (stereo not given) | ? | -2% | ? | .
CCC(C(=O)NC1CCCCC1)n1c(SCc2ccc(F)cc2)nc2ccncc21 (stereo not given) | 2% | 13µM* | 0% | -15%
COCC(=O)O | . | 5% | 0% | .
